High-throughput results from PubChem.
NPC1 prom act – NPC1 promoter activation | Potency, µM (highest dose often 9.22 µM), without a hit: at the top dose activation, most hits filed as activators | Huh7 NPC1 promoter luciferase reporter, 24 h | AID 485313 | 2.4% of 320,000 active; further: % of control where 0% means no effect; nearly all actives have a fitted effect of over 60% in size
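NPC1 promoter–luciferase Huh7 cells; 24 h compound; luminescence.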
SMN2 splice up – enhancers of SMN2 splice variant expression. Potency, µM (highest dose often 46.1 µM), for the others: top-dose activity change, positive = activation, hits mostly activators. HEK293 SMN2-luciferase splicing reporter, luminescence, 30-36 h. AID 1458. 2.8% of 210,000 active; further: % of control where 0% means no effect; nearly all actives have a fitted effect of over 55% in size
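HEK293 cells carry an SMN2 […]–luciferase reporter in which exon 7 inclusion puts luciferase in frame. Cells were plated 10-12 h before compound addition, then incubated 30-36 h at 37C. ONE-Glo luminescence was read; sodium butyrate at 4.5 mM final served as control.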
FLuc counter – counter-screen for miR-21 project: firefly luciferase inhibitors or activators; P08659; AID 588342; Potency, µM (top dose mostly 57.5 µM), without a hit: at the top dose activity change, negative = inhibition, hits mostly inhibitors; 6.9% of 360,000 active; purified FLuc, Km substrates, luminescence inhibition;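 further: plate controls were vehicle for no effect and reference inhibitor for full effect; nearly all actives have a fitted effect of over 55% in size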
Target sequence (P08659 whole entry, looked up): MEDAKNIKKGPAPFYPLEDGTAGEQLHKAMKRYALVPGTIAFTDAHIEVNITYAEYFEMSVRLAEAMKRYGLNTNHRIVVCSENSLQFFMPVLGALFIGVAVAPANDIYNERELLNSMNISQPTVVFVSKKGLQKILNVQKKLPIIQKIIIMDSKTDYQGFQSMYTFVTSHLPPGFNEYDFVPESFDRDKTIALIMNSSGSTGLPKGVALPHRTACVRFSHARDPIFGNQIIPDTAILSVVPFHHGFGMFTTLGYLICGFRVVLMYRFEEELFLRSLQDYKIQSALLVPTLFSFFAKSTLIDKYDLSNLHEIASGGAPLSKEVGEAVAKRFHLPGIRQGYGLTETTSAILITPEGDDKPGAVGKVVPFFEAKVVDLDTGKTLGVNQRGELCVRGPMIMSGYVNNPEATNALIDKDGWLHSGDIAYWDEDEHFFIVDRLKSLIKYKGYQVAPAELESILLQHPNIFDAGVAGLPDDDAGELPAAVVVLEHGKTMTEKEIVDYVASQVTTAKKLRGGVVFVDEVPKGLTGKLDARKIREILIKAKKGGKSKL
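Purified P. pyralis luciferase, 10 nM final, with Km-level 10 uM D-luciferin and 10 uM ATP in 50 mM Tris acetate pH 7.5, 10 mM Mg acetate, 0.01% Tween-20, 0.05% BSA; 6-point qHTS titration about 60 µM downward; luminescence read.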
Rab9 prom act – activates the Rab9 promoter. Huh7 Rab9 promoter-luciferase reporter, luminescence, 24 h. Potency, µM (titrated, usually from 9.22 µM), without a hit: top-dose activation, negative = inhibition, usual class: activators. 2.8% of 320,000 active; further: % of control where 0% means no effect; nearly all actives have a fitted effect of over 60% in size
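Huh7 cells stably carrying Rab9 promoter–luciferase reporter, plated 1500 cells/well, compound added after 2 h and incubated 24 h at 37 °C; luciferase luminescence then read after 10 min with detection reagent.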
ELG1 genotox – inducers of genotoxicity in HEK293T ELG1-luciferase cells; HEK293T ELG1-luciferase reporter, luminescence, 16 h; Potency, µM (highest dose often 46 µM), for the others: at the top dose activity change, positive = activation, actives largely listed as activators; 1.3% of 330,000 active; AID 504466; further: % of control where 0% means no effect; nearly all actives have a fitted effect of over 60% in size
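After overnight (16 hr) compound treatment at 37 °C, ELG1-luciferase HEK293T cells were lysed with ONE-Glo; luminescence quantified 30 min later at room temperature.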
* = called active by the depositor; ? = inconclusive; / = no result shown; [ ] = another dose, or the depositor's remark. An excerpt weighted towards active compounds, which were near 7.4% of everything screened. The call rests on the fitted dose curve; in most records, active means well fitted curve in the direction sought with a large enough effect; inconclusive means small, poorly fitted or top-dose-only effect, or another doubt; inactive means no such curve, though single readings can be large; an effect the other way counts as inactive or inconclusive. Potency means the concentration at half of the fitted maximal effect.

SMILES	NPC1 prom act	SMN2 splice up	FLuc counter	Rab9 prom act	ELG1 genotox
C=CCNC(=O)c1ccc(-c2nc(-c3ccc(Cl)c(Cl)c3)cs2)cc1	-4%	-7%	1%	1%	2%
C=CCn1c(NCc2c[nH]c3ccccc23)nc2ccccc21	17%	29%	24µM*	17%	1%
Nc1ccc(N=Nc2ccc(-c3ccc(O)cc3)cc2)c2ccc(S(=O)(=O)O)cc12	/	2%[9.22 µM]	/	/	/
CC(Sc1nncn1C)C(=O)Nc1nnc(-c2ccccc2)s1 (stereo not drawn)	?	14µM*	15µM*	?	16µM*
COCC(=O)Nc1cc(C(=O)Nc2ccccc2C)ccc1Cl	7%	11%	?	6%	4%
COc1ccc(NC(=O)c2oc3ccccc3c2NC(=O)c2ccc3c(c2)OCO3)cc1	12%	23%	9.5µM*	16%	1%
Cc1cc(C)nc(NS(=O)(=O)c2ccc(NC(=O)COc3ccc(C(C)(C)C)cc3)cc2)n1	/	-9%	11µM*	/	/
COc1ccc(-n2cc(C(=O)Oc3cc(C)cc(C)c3)c3ccccc3c2=O)cc1	/	/	-1%	/	/
NCCC[C@@H](CC(=O)N[C@@H]1CCNC[C@H]1C(=O)N[C@H](CC(=O)N[C@@H](CCC(=O)O)CC(=O)O)Cc1c[nH]c2ccccc12)NC(=O)C[C@H](Cc1c[nH]c2ccccc12)NC(=O)[C@@H]1CNCC[C@H]1N	/	4%	/	/	/
Oc1c(C=Nc2ccccc2Cl)[nH]c2ccccc12	2.8µM*	/	?	3.5µM*	?
Cc1cc(C)c2c(-n3cccc3)c(C(=O)NCCCN3CCCCC3)sc2n1	/	/	-2%	/	/
N#C/C(C(=O)Oc1ccccc1)=C1\C=CC=CN1	3.5µM*	25%	19µM*	2.8µM*	?
COc1ccc2nc(NC(=O)CSC3=NCCS3)sc2c1	?	-7%	17µM*	?	-1%
Cc1ccc(C(=O)Nc2cccc(C(=O)N3CCOCC3)c2)cc1Cl	27%	/	9.5µM*	?	?
Clc1ccc(-c2cnc3n2CCC3)cc1	22%	-2%	13µM*	?	12%
O=C(O)c1cccc(NC(=O)c2ccc(N3C(=O)c4ccc(C(=O)Nc5cccc(C(=O)O)c5)cc4C3=O)cc2)c1	17%	/	27µM*	?	0%
CCc1nc2nc(C)cc(Nc3cc(Cl)ccc3C)n2n1	/	-7%	30%	/	/
CC(C)c1cccc2c([Si](C)(C)C)c3c(nc12)-c1cccc(=O)n1C3	/	-5%	/	/	/
Cc1sc2nc(-c3ccco3)oc(=O)c2c1C	9%	20%	?	12%	14%
CCn1c(=O)c2sccc2n2c(CCCC(=O)N3CCN(c4ccc(OC)cc4)CC3)nnc12	/	/	4%	/	/
O=C(N/N=C/c1cccc(Oc2ccccc2)c1)c1ccc(O)cc1O	1%	/	17µM*	13%	1%
CCNC(=O)CN(CCc1ccccc1)S(=O)(=O)c1ccc(OC)cc1	1%	-17%	-1%	3%	-1%
CC(C)(C)c1ccc(C(=O)Nc2ccc(S(=O)(=O)Nc3cnc4ccccc4n3)cc2)cc1	1%	/	13µM*	0%[1.84 µM]	3%
CC(=O)c1sc(NC(=O)C2(F)C(F)(F)C(F)(F)C(F)(F)C(F)(F)C2(F)F)nc1C	-36%	-57%	?	-46%	-10%
O=[N+]([O-])c1cccc(S(=O)(=O)Nc2ccc(-c3ccc(N4CCOCC4)nn3)cc2)c1	1%	/	21µM*	1%	-1%
SMILES	NPC1 prom act	SMN2 splice up	FLuc counter	Rab9 prom act	ELG1 genotox
CC(C)(C)c1cc(-c2nc(N)nc(N)n2)cc(C(C)(C)C)c1	0%	-2%	-16%	-1%	0%
N#CCCn1c(=O)c(-c2cccs2)nc2cnc(OCc3ccccc3)nc21	/	9%	/	/	/
Cc1ccc2scc(N3CCCCC3C)c(=O)c2c1 (stereo not drawn)	/	/	0.95µM*	/	/
Cc1[nH]c2ccccc2c1/C=N/NC(=O)c1cc(-c2ccccc2)n[nH]1	-12%	/	24µM*	-3%	-11%
COc1ccc(-c2csc(N(C)C(=O)c3ccco3)n2)cc1	?	/	11µM*	4µM*	?
COc1ccc2c(c1)O[C@@H](c1cccc(C(F)(F)F)c1)[C@H](OC(=O)NS(=O)(=O)c1ccc(C)cc1)C2=O	/	-1%	/	/	/
O=C(O)/C=C(/C(=O)O)[C@]12CCN3CC4=CCO[C@@H]5CC(=O)N[C@@H]1C5[C@H]4C[C@H]32 (stereo partly drawn)	/	-3%[9.22 µM]	/	/	/
CC(C)C1Oc2ccccc2C(=O)N(CC(=O)c2ccc3c(c2)OCCO3)C1=O (stereo not drawn)	1.1µM*	/	2.4µM*	1.4µM*	?
